# Test results as given in PubChem BioAssay.
# Calls of active or inactive are those of the source. Unless noted, the rule behind the calls is not given here.
# Legend:
# [1] = test system: Wnt5a (protein binding on small-molecule microarray); assay: small molecules binding Wnt5a protein – biophysical, small-molecule microarray, 635/667 nm fluorescence, primary screen (AID 1142); settings: 635 nm fluorescence, higher = more signal;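 note: fluorescence read at 667 nm with signal to noise per printed feature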
# [2] = ATP-based viability of Huh7 replicon cells – cell-based, CellTiter-Glo luminescence, basal, 48 h, cytotoxicity control for HCV replication inhibitor project, primary screen (AID 1143); settings: higher = more signal, called active from +8 up or from −8 down;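 note: Huh7 hepatoma cells carrying a hepatitis C replication reporter with no stimulus; test concentration not given here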
# [3] = Pseudomonas biofilm growth suppression – PAO1 strain, BacTiter-Glo luminescence, LB-PBS, primary screen (AID 1144); settings: P. aeruginosa PAO1 biofilm, 12 h, higher = more signal
# [4] = basal CRE-LacZ reporter activity in PC12 – cell-based, unstimulated, primary screen (AID 1145); settings: no forskolin, luminescence, 4.5 h, higher = more signal, called active from +8 up or from −8 down
# [5] = forskolin-driven CRE-LacZ activity in PC12 – cell-based, CRE-LacZ reporter, forskolin-stimulated, primary screen (AID 1146); settings: luminescence, 4.5 h, higher = more signal, called active from +8 up or from −8 down;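 note: PC12 cells with 6xCRE LacZ reporter stimulated by forskolin 10 µM; beta-galactosidase reporter signal reflecting CREB driven transcription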
# [6] = biological target: Streptavidin (Streptomyces avidinii) (UniProt P22629); assay: compounds binding control protein streptavidin – biophysical, small-molecule microarray, 635/667 nm fluorescence, artefact control for SMM compound annotation, primary screen (AID 1147); settings: higher = more signal;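 note: signal reflects streptavidin binding to arrayed compounds as a control protein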
# Streptavidin (Streptomyces avidinii), sequence (P22629 whole entry, looked up): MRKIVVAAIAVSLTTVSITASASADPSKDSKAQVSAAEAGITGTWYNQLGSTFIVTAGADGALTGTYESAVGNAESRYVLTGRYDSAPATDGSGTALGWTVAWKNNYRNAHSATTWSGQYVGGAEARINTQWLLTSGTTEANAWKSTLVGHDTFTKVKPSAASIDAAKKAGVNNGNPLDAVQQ
# [7] = probe aInhba binding on compound microarray – biochemical, small-molecule microarray, 635/667 nm fluorescence, primary screen (AID 1148); settings: higher = more signal;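 note: score merges 667nm spot fluorescence with signal-to-noise for antibody binding to printed compounds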
# Torsin-1A (Homo sapiens) [8] = biological target: Torsin-1A (Homo sapiens) (UniProt O14656); assay: TOR1A wild-type binding on microarray – cell lysate, small-molecule microarray, lysate, 635/667 nm, primary screen (AID 1149); settings: COS7 hTOR1A-WT lysate, 635 nm fluorescence, higher = more signal
# Torsin-1A (Homo sapiens), sequence (O14656 whole entry, looked up): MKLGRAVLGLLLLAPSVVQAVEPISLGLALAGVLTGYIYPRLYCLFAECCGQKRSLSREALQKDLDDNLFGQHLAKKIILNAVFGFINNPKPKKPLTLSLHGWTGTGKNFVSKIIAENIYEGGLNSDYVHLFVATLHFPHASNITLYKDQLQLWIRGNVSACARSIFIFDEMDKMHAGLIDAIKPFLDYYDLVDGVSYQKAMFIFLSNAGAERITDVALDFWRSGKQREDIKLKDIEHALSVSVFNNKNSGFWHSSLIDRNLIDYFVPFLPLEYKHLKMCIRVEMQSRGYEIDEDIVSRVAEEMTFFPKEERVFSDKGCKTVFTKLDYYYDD
# Torsin-1A (Homo sapiens) [9] = biological target: Torsin-1A (Homo sapiens) (UniProt O14656); assay: torsin A mutant lysate binding on microarrays – cell lysate, small-molecule microarray, COS7 lysate, 635/667 nm fluorescence, primary screen (AID 1150); settings: COS7 hTOR1A mutant lysate, 635 nm fluorescence, higher = more signal;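 note: score pools 667 nm emission and signal to noise measuring lysate protein binding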
# [10] = test system: Sonic hedgehog protein (Shh); assay: Sonic hedgehog microarray binding compounds – biochemical, small-molecule microarray, 635/667 nm fluorescence, primary screen (AID 1151); settings: 635 nm fluorescence, higher = more signal;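 note: Shh protein binding to compounds spotted on small-molecule microarray slides; score combines spot fluorescence intensity with signal-to-noise across triplicate slides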
# [11] = optical density shifts of acrAB sulA E. coli – strain DRC41, OD650, 48 h, E. coli filamentation inducer project, primary screen (AID 1152); settings: higher = more signal, called active from +8 up or from −8 down;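 note: E. coli MC1000 strain DRC41 lacking acrAB efflux pump and sulA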
# [12] = probe aLefty1 binding on compound microarray – biochemical, small-molecule microarray, 635/667 nm fluorescence, primary screen (AID 1153); settings: higher = more signal;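 note: score merges spot fluorescence with signal-to-noise ratio from the scanned slide images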
# [13] = plasmodial surface anion channel blockers, osmotic lysis – cell-based, P. falciparum Indochina, OD700, 1 h, primary screen (AID 1154); settings: P. falciparum Indochina infected RBC osmotic lysis, higher = more signal, called active from +8 up or from −8 down
# [14] = plasmodial surface anion channel blockers, osmotic lysis – cell-based, P. falciparum Indochina, OD700, 2 h, primary screen (AID 1155);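 note: lysis reports solute entry through the parasite surface anion channel PSAC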; settings: P. falciparum Indochina infected erythrocytes, higher = more signal, called active from +8 up or from −8 down
# [15] = changes in parasitized red cell lysis, either direction – P. falciparum Indochina, OD700, 3 h, PSAC antagonist project, primary screen (AID 1156); settings: P. falciparum-infected erythrocytes, osmotic lysis, higher = more signal, called active from +8 up or from −8 down
# [16] = plasmodial surface anion channel blockers, osmotic lysis – cell-based, P. falciparum Indochina, OD700, 18 h, primary screen (AID 1157); settings: P. falciparum Indochina infected erythrocytes, osmotic lysis OD700, 18 h; higher = more signal, called active from +8 up or from −8 down
# [17] = S6 kinase pathway phospho-S6 level changes – cell-based, A549, cytoblot, luminescence, serum-stimulated, primary screen (AID 1158); settings: 5 h, higher = more signal;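 note: serum-stimulated A549 lung adenocarcinoma cells; signal is phosphorylated S6 detected by cytoblot immunostaining with HRP secondary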
# [18] = biological target: NADPH oxidase 2 (Homo sapiens) (UniProt P04839); assay: compounds shifting NOX2 Amplex Red fluorescence – cell-based, HEK293-NOX2, PMA-stimulated, NOX inhibitor project, primary screen (AID 1159); settings: 45 min, higher = more signal, called active from +8 up or from −8 down; note: test concentration not given here
# NADPH oxidase 2 (Homo sapiens), sequence (P04839 whole entry, looked up): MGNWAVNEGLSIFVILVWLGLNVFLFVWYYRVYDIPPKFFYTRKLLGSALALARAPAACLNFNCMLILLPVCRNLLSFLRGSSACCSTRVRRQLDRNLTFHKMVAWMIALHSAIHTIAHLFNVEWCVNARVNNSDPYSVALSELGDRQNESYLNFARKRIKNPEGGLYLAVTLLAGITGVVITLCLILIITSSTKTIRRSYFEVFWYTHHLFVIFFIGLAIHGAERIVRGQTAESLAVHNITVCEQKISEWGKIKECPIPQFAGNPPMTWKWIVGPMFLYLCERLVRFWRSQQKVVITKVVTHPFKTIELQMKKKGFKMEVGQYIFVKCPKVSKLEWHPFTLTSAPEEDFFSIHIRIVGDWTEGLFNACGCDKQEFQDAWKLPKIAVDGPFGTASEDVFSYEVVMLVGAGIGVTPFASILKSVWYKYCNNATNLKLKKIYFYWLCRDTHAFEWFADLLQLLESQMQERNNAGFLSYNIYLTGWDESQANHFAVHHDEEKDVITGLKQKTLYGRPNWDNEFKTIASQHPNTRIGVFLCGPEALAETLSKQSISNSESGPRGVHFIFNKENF
# [19] = biological target: NADPH oxidase 4 (Homo sapiens) (UniProt Q9NPH5); assay: compounds shifting NOX4 Amplex Red fluorescence – cell-based, HEK293-NOX4, tetracycline-induced, NOX inhibitor project, primary screen (AID 1160); settings: HEK293-NOX4, Amplex Red H2O2 fluorescence, 45 min; higher = more signal, called active from +8 up or from −8 down
# NADPH oxidase 4 (Homo sapiens), sequence (Q9NPH5 whole entry, looked up): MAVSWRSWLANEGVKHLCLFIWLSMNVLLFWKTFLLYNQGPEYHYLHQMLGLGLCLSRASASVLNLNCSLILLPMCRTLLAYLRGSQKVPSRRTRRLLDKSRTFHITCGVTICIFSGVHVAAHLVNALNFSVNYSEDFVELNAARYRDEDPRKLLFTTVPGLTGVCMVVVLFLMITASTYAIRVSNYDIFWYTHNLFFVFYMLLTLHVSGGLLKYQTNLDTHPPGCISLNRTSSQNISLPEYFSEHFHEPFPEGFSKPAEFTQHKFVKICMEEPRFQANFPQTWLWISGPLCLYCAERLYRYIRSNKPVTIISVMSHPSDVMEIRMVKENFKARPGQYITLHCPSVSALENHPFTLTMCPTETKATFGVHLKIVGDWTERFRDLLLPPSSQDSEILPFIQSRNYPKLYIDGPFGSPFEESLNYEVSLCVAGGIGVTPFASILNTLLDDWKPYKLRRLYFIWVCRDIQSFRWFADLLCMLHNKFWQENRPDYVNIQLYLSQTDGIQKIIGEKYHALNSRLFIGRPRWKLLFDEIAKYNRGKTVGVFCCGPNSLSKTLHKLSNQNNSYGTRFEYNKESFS
# [20] = biological target: NADPH oxidase 5 (Homo sapiens) (UniProt Q96PH1); assay: compounds shifting NOX5 Amplex Red fluorescence – cell-based, HEK293-NOX5, NOX inhibitor project, primary screen (AID 1161); settings: HEK293-NOX5, ionomycin, 45 min, higher = more signal
# NADPH oxidase 5 (Homo sapiens), sequence (Q96PH1 whole entry, looked up): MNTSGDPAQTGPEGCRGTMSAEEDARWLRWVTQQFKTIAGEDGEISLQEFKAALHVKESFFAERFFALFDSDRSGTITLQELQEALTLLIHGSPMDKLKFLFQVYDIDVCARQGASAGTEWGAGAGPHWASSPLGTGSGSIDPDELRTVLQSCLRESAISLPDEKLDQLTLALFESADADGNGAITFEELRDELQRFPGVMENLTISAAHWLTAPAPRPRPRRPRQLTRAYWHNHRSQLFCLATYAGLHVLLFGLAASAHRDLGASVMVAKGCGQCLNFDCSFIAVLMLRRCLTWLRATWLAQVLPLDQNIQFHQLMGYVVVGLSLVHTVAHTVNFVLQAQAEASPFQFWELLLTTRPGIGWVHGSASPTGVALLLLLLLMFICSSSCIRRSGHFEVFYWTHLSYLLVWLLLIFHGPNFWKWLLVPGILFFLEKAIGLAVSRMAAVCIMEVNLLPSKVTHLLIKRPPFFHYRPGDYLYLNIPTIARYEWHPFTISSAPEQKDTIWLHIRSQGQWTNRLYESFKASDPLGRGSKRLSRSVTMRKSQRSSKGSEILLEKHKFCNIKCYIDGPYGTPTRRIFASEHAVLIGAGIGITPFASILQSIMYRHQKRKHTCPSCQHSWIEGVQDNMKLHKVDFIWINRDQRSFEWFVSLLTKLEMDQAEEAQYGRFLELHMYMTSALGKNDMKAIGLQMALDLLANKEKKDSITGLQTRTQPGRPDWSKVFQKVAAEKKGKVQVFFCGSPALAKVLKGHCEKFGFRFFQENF
SMILES,composite z-score [1],z-score [2],z-score [3],z-score [4],z-score [5],composite z-score [6],composite z-score [7],composite z-score (Torsin-1A (Homo sapiens) [8]),composite z-score (Torsin-1A (Homo sapiens) [9]),composite z-score [10],z-score [11],composite z-score [12],z-score [13],z-score [14],z-score [15],z-score [16],z-score [17],z-score [18],z-score [19],z-score [20]
CN(C)CCCNC(=O)[C@@]1(c2ccc([N+](=O)[O-])cc2)CC(=O)N(CC23CC4CC(CC(C4)C2)C3)[C@@H]1c1ccc(CO)cc1I,0.607,-5.93 (inactive),-0.263 (inactive),0.468 (inactive),0.372 (inactive),0.164,0.206,0.835,0.996,1.96,-5.6 (inactive),0.198,11.4 (active),2.32 (inactive),-8.44 (active),0.352 (inactive),-2.32,-10.3 (active),-5.46 (inactive),-7.32
O=C1O[C@@H](c2ccccc2)[C@@H](c2ccccc2)N2[C@@H](c3ccc(O)cc3)[C@]3(C(=O)Nc4ccc(C#CC5(O)CCCCCC5)cc43)[C@@H](C(=O)NC[C@H](O)c3ccccc3)[C@H]12,0.0895,-1.42 (inactive),-0.144 (inactive),-0.606 (inactive),-0.448 (inactive),-0.508,-0.0221,0.0581,-0.135,0.217,-0.557 (inactive),0.315,0.996 (inactive),0.707 (inactive),1.08 (inactive),0.973 (inactive),0.173,1.14 (inactive),0.441 (inactive),0.0466
CCCNC(=O)[C@@H]1c2ccccc2C(=O)N(C(C)C)[C@H]1c1ccc(CO)cc1,-0.122,-0.0095 (inactive),-0.521 (inactive),-0.412 (inactive),0.211 (inactive),-0.0547,0.0658,-0.215,0.0984,-0.121,0.737 (inactive),0.202,1.67 (inactive),-0.1 (inactive),0.21 (inactive),-0.21 (inactive),-0.0878,0.162 (inactive),0.514 (inactive),-0.0547
COc1ccc(C(O)C2C=CC3C(=O)N(c4ccccc4)C(=O)C3N2Nc2ccc([N+](=O)[O-])cc2)cc1 (stereo not given),0.516,-0.474 (inactive),0.403 (inactive),0.182 (inactive),-0.298 (inactive),0.789,1.18,0.0294,0.874,-0.397,-1.35 (inactive),0.987,14.3 (active),2.49 (inactive),0.547 (inactive),1.24 (inactive),-0.727,-0.897 (inactive),-2.79 (inactive),-2.72
C=CCOC(=O)[C@H]1[C@@H]2C(=O)O[C@@H](c3ccccc3)[C@@H](c3ccccc3)N2[C@@H](c2ccc(OCCOC(=O)[C@H]3C[C@H]4C(=O)N[C@@H](CCCCNC(C)=O)C(=O)N4[C@H]3c3ccc(O)cc3)cc2)[C@]12C(=O)Nc1ccccc12,0.228,-1.59 (inactive),-1.57 (inactive),0.147 (inactive),-0.542 (inactive),-0.292,-0.146,0.757,0.835,1.75,3.24 (inactive),0.026,1.59 (inactive),0.512 (inactive),-0.821 (inactive),-0.927 (inactive),1.4,1.89 (inactive),1.44 (inactive),1.04
C[C@]1(C(=O)NC2CC2)c2ccccc2C(=O)N(Cc2ccccc2)[C@H]1c1ccc(CO)cc1,-0.228,-4.5 (inactive),-0.483 (inactive),0.0279 (inactive),-0.957 (inactive),-0.854,0.0028,0.249,-0.489,-1.3,2.07 (inactive),-0.147,2.84 (inactive),0.17 (inactive),0.475 (inactive),-0.779 (inactive),2.26,-0.148 (inactive),-1.55 (inactive),-0.249
O=C1OCCC=C[C@H]2OC34C=CCN(Cn5nnc6ccccc65)C(=O)[C@H]3N(CCCCCCO)C(=O)[C@@H]4C12 (stereo not given in full),-0.512,0.523 (inactive),0.863 (inactive),0.191 (inactive),0.0417 (inactive),-1.12,-0.561,-0.103,-0.0648,-0.643,-0.051 (inactive),-0.81,0.987 (inactive),1.02 (inactive),0.946 (inactive),0.748 (inactive),0.916,0.94 (inactive),-0.201 (inactive),2.2
N#Cc1ccc(C(O)C2C=CC3C(=O)N(c4ccccc4)C(=O)C3N2Nc2ccccc2)cc1 (stereo not given),0.429,-3.06 (inactive),-0.955 (inactive),-0.133 (inactive),0.0648 (inactive),0.592,0.144,-0.0489,0.227,-0.669,0.128 (inactive),0.135,5.39 (inactive),-0.173 (inactive),1.18 (inactive),-0.889 (inactive),1.64,-2.73 (inactive),-4.19 (inactive),-3.02
COc1ccc(CCNC(=O)[C@@]2(Sc3ccc(C)cc3)CC(=O)N(C3Cc4ccccc4C3)[C@@H]2c2ccc(CO)cc2)cc1,1.56,-5.12 (inactive),-0.926 (inactive),-0.698 (inactive),-0.0678 (inactive),1.03,0.507,0.285,0.811,2.07,-0.336 (inactive),0.366,4.53 (inactive),-0.205 (inactive),-0.0174 (inactive),-0.874 (inactive),1.66,-2.19 (inactive),-1.05 (inactive),-4.9
